Laboratory results from PubChem BioAssay (NCATS).
Results filed as inconclusive are left out. Active and inactive are the calls of the source. Unless noted, calls follow the shape of the dose curve; as a rule, active = well fitted curve in the direction sought with a large enough effect; inconclusive = small, poorly fitted or top-dose-only effect, or another doubt; inactive = no such curve, though single readings can be large; an effect the other way counts as inactive or inconclusive.

How the values were obtained:
[1] = Cell Viability - MRC5 (AID 434; calls by dose curve;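 also: potency is read from the fitted curve at half-maximal effect; potency reflects cytotoxicity seen as loss of intracellular ATP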); settings: MRC5 lung fibroblast viability, qHTS
Summary of the method: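 AC50 values come from Hill-equation fits of intracellular ATP loss, measured by CellTiter-Glo luminescence. Normal lung fibroblasts (MRC5) had 40 hr compound treatment at 37 C, normalized between DMSO and 100 uM tamoxifen.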

[2] = Cell Viability - Renal Proximal Tubule (AID 545); settings: renal proximal tubule cells viability; series mostly up to 91.7 µM; also: nearly all actives have a fitted effect of over 40% in size
Summary of the method: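 Rat renal proximal tubule primary cells, 1000/well, exposed to compounds for 40 hr at 37 °C in complete medium; cellular ATP read by CellTiter-Glo luminescence. AC50 from concentration-response fitted with standard Hill equation.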

[3] = Cellular Toxicity (caspase-3) HepG2 (AID 654); settings: HepG2 caspase-3 activation, luminescence, 0% = DMSO only, 100% = tamoxifen; series mostly up to 92.2 µM;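 also: cells exposed to compound for 16 hours before reading; 0% = DMSO alone and 100% = caspase signal from 100 µM tamoxifen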
Summary of the method: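 Luminescent Caspase-Glo 3/7 readout after 16 hr compound exposure of human hepatocellular carcinoma HepG2 cells at 37 °C; qHTS concentration-response, normalized DMSO = 0%, 100 uM tamoxifen = 100%; AC50 by standard Hill equation.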

[4] = Cellular Toxicity (caspase-3) SHSY5Y (AID 657); settings: SH-SY5Y caspase-3 activation, DMSO zero, 10 µM staurosporine = 100%; series mostly up to 91.7 µM
Summary of the method: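 SH-SY5Y human neuroblastoma cells, 1500/well, exposed to compound for 16 hours at 37 °C in complete medium. Caspase-3/7 activity read by Caspase-Glo luminescence after 1 hr at room temperature, normalized to DMSO and 10 uM staurosporine; AC50 from Hill fit.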

[5] = Cellular Toxicity (caspase-3) H-4-II-E (AID 663); settings: H-4-II-E rat hepatoma; Potency: caspase-3 activation; series mostly up to 92.2 µM;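 also: cells exposed to compound for 16 hr before readout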
Summary of the method: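 Caspase 3/7 activation measured by luminescent aminoluciferin substrate cleavage after 16 hr compound treatment of H-4-II-E cells in complete medium. Increase normalized between DMSO (basal) and 100 uM tamoxifen (100%); Hill-equation AC50 from concentration-response.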

[6] = Cellular Toxicity (caspase-3) N2a (AID 665); settings: N2a cells, luminescence, normalized: DMSO 0%, 10 µM staurosporine 100%; series mostly up to 92.2 µM;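 also: compound exposure lasted 16 h at 37 °C before readout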
Summary of the method: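 Luminescent Caspase-Glo 3/7 readout in N2a mouse neuroblastoma cells after 16 h compound exposure at 37 °C. Signal scaled to DMSO (basal) and 10 uM staurosporine (100%). Concentration-response fitted with Hill equation for AC50.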

[7] = Cellular Toxicity (caspase-3) Renal Proximal Tubule (AID 667); settings: renal proximal tubule cells; series mostly up to 91.7 µM;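 also: cells exposed to compound for 16 hours at 37 °C before detection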
Summary of the method: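 Freshly isolated primary rat kidney proximal tubule cells, 1000/well, treated 16 hr at 37 °C, then Caspase-Glo 3/7 luminescence after 1 hr. Normalized to DMSO and 10 uM staurosporine; AC50 from Hill fit.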

[8] = Cell Viability - LYMP2-001 (AID 921); settings: LYMP2-001 lymphoblastoid cell viability; series mostly up to 92.2 µM;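 also: 0% = DMSO only and full inhibition = tetraoctylammonium bromide control wells; nearly all actives have a fitted effect of over 70% in size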
Summary of the method: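 Human lymphoblastoid LYMP2-001 cells, 2500 per well, in complete medium, treated 24 h at 37 C. Viability from cellular ATP by CellTiter-Glo luminescence; AC50 from Hill-equation fits of qHTS concentration-response.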

[9] = MultiTox-Fluor Cytotoxicity Assay - LYMP1-003 - Dead Cells (AID 961); settings: LYMP1-003 lymphoblastoid cells, dead-cell protease fluorescence; series mostly up to 92.2 µM; also: nearly all actives have a fitted effect of over 70% in size
Summary of the method: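 Dead-cell protease release, detected as bis-AAF-R110 fluorescence at 485/520 nm, was measured in LYMP1-003 cells after 16 h compound treatment at 37 C. AC50 values came from Hill-modeled qHTS curves normalized to DMSO (0%) and 15 uM tetraoctylammonium bromide (100%).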

[10] = Cell Viability - LYMP1-003 - Assay at 40 hr (AID 964); settings: LYMP1-003 lymphoblastoid viability; series mostly up to 92.2 µM; also: % is scaled to controls: 0 for no effect and ±100 for the full control effect; nearly all actives have a fitted effect of over 60% in size
Summary of the method: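 LYMP1-003 lymphoblastoid cells, 2500/well; 5 hr preincubation, 40 hr compound exposure, 37 C; CellTiter-Glo 30 min RT; luminescence; Hill-fit AC50. Positive control tetraoctylammonium bromide.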

[11] = Cell Viability - LYMP2-009 (AID 968); settings: LYMP2-009 lymphoblastoid cell viability; series mostly up to 92.2 µM;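 also: 0% = DMSO alone and the full-kill end = tetraoctylammonium bromide at 92 µM; nearly all actives have a fitted effect of over 55% in size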
[12] = Cell Viability - LYMP2-021 (AID 974); settings: LYMP2-021 lymphoblastoid cells viability; series mostly up to 92.2 µM;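 also: compound exposure lasts 24 hours at 37 °C; % is scaled to controls: 0 for no effect and ±100 for the full control effect; nearly all actives have a fitted effect of over 55% in size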
Summary of the method: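 ATP luminescence (CellTiter-Glo, 30 min RT) after 24 h compound exposure at 37 C; 2500 human lymphoblastoid cells/well, 5 h settle beforehand. Cytotoxicity = concentration-dependent ATP drop, AC50 by Hill fit.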

[13] = Cell Viability - LYMP2-006 (AID 978); settings: LYMP2-006 lymphoblastoid cell viability, qHTS; series mostly up to 92.2 µM;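 also: cells exposed to compound for 24 hours; % is scaled to controls: 0 for no effect and ±100 for the full control effect; nearly all actives have a fitted effect of over 60% in size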
Summary of the method: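 Human lymphoblastoid cells (LYMP2-006), 2500/well in complete medium, were treated with compound for 24 hr at 37 C. Cellular ATP was read by CellTiter-Glo luminescence after 30 min, and AC50 values came from Hill-equation fits of concentration-response data.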

[14] = Cell Viability - LYMP2-008 (AID 980); settings: LYMP2-008 lymphoblastoid cell viability, qHTS; series mostly up to 92.2 µM; also: % is scaled to controls: 0 for no effect and ±100 for the full control effect; nearly all actives have a fitted effect of over 60% in size
Summary of the method: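 Luminescent ATP read-out (CellTiter-Glo, 30 min RT) after 24 hr compound exposure at 37 C of human lymphoblastoid cells in complete medium. Decrease in ATP taken as cytotoxicity; AC50 derived by standard Hill fit of qHTS concentration-response data.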

[15] = Cell Viability - LYMP2-018 (AID 985); settings: LYMP2-018 lymphoblastoid cells, viability (qHTS); series mostly up to 92.2 µM;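 also: plate controls were DMSO only for no effect and tetraoctylammonium bromide at 92 µM for full effect; nearly all actives have a fitted effect of over 50% in size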
Summary of the method: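 2500 cells/well; 5 hr 37 C; cmpd 24 hr 37 C, complete medium; CellTiter-Glo 30 min RT; luminescence. Tetraoctylammonium bromide positive control. AC50 via Hill fit.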

[16] = Cell Viability - LYMP1-002 - Assay at 24 hr (AID 993); settings: LYMP1-002 lymphoblastoid cells viability; series mostly up to 92.2 µM; also: % is scaled to controls: 0 for no effect and ±100 for the full control effect
Summary of the method: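 CellTiter-Glo luminescence (intracellular ATP) after 24 h compound exposure, 37 C, in LYMP1-002 human lymphoblastoid cells; decreased ATP taken as cytotoxicity. AC50 from standard Hill fit of concentration-response curves.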

[17] = qHTS assay for environmental chemicals that activate the Aryl hydrocarbon Receptor (AhR) signaling pathway (AID 651777); settings: 1A2-DRE human hepatoma cells, luciferase, 24 h; activation: active compounds read high; also: % of control where 0% means no effect; nearly all actives have a fitted effect of over 15% in size
Summary of the method: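 Concentration–response screening used 1,200 1A2-DRE cells per well, 24 hr compound exposure (37 C, 5% CO2), and One-Glo luminescence as the AhR-driven CYP1A2 reporter signal.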

[18] = molecular target: Mitogen-activated protein kinase 10 (Mus musculus) (UniProt Q61831); assay: JNK3 AlphaScreen Assay (AID 530; active = well fitted curve in either direction with a large enough effect, not every such curve was filed as active;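 also: kinase came from lysate of stimulated human HepG2 cells; signal reports phosphorylation of biotinylated GST-cJun 1-79 at Ser73 with 10 µM ATP; % is scaled to controls: 0 for no effect and ±100 for the full control effect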); settings: JNK3 lysate, c-Jun phosphorylation; series mostly up to 57.1 µM
Summary of the method: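 Kinase buffer: 20 mM Tris-HCl pH 7.6, 10 mM MgCl2, 1 mM DTT, 0.1 mM Na3VO4, 0.01% Tween-20; ATP 10 uM. Substrate biotin-GST-cJun(1-79), enzyme from activated HepG2 lysates. Detection by Ser73 phospho-antibody AlphaScreen.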

[19] = qHTS assay for small molecule activators of the human pregnane X receptor (PXR) signaling pathway (AID 720659; call rule not given here; also: 0% is about no effect); settings: DPX-2 HepG2 CYP3A4-luciferase, 24 h; series mostly up to 92.3 µM
[20] = Cell Viability - LYMP1-003 - Assay at 24 hr (AID 963); settings: LYMP1-003 lymphoblastoid cell viability; series mostly up to 92.2 µM;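 also: plate controls were DMSO only for no effect and tetraoctylammonium bromide positive control for full effect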
Summary of the method: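 CellTiter-Glo luminescence (intracellular ATP) read after 24 hr, 37 C compound exposure of 2500 LYMP1-003 human lymphoblastoid cells/well in complete medium; qHTS concentration series; AC50 via standard Hill equation.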

CCOP(=S)(OCC)Oc1nc(Cl)c(Cl)cc1Cl
inactive: Potency [1] > 92 µM | outcome [2] | outcome [3] | outcome [4] | Potency [5] | outcome [6] | outcome [7] | Potency [8] | Potency [9] | Potency [10] | Potency [11] | Potency [12] | Potency [13] | Potency [14] | Potency [15] | Potency [16] | activation [17] 12%

O=Cc1ccc(Cl)cc1Cl
inactive: Potency [1] > 92 µM | Potency [18] | outcome [2] | outcome [3] | outcome [4] | Potency [5] | outcome [6] | outcome [7] | Potency [8] | Potency [9] | Potency [10] | Potency [11] | Potency [12] | Potency [13] | Potency [14] | Potency [15] | Potency [16] | activation [17] -0.378% | outcome [19]

Clc1ccc(C(Cl)(Cl)Cl)c(Cl)c1
inactive: Potency [1] > 92 µM | Potency [18] | outcome [2] | outcome [3] | outcome [4] | Potency [5] | outcome [6] | outcome [7] | Potency [8] | Potency [9] | outcome [20] | Potency [10] | Potency [11] | Potency [12] | Potency [13] | Potency [14] | Potency [16] | activation [17] -1.61% | outcome [19]

Cc1ccc2c(C)cccc2c1
inactive: Potency [1] > 92 µM | Potency [18] | outcome [3] | outcome [4] | Potency [5] | outcome [6] | outcome [7] | Potency [8] | Potency [9] | outcome [20] | Potency [11] | Potency [12] | Potency [13] | Potency [14] | Potency [15] | Potency [16] | activation [17] -0.533% | outcome [19]

COC(=O)Nc1cccc(OC(=O)Nc2cccc(C)c2)c1
inactive: Potency [1] > 92 µM | Potency [18] | outcome [2] | outcome [3] | outcome [4] | Potency [5] | outcome [6] | outcome [7] | Potency [8] | Potency [9] | outcome [20] | Potency [10] | Potency [13] | Potency [14] | Potency [15] | Potency [16]

CC(Cl)CCl (stereo not given)
inactive: Potency [1] > 92 µM | Potency [18] | outcome [2] | outcome [3] | Potency [5] | outcome [6] | outcome [7] | Potency [8] | Potency [9] | outcome [20] | Potency [10] | Potency [11] | Potency [12] | Potency [13] | Potency [14] | Potency [15] | Potency [16] | activation [17] 0.102% | outcome [19]

OCCOCCO
inactive: Potency [1] > 92 µM | Potency [18] | outcome [3] | outcome [4] | Potency [5] | outcome [6] | outcome [7] | Potency [8] | Potency [9] | outcome [20] | Potency [10] | Potency [12] | Potency [15] | Potency [16] | activation [17] -0.842% | outcome [19]

O=[N+]([O-])c1cccc2c([N+](=O)[O-])cccc12
inactive: Potency [1] > 92 µM | Potency [18] | outcome [2] | outcome [4] | Potency [5] | outcome [6] | outcome [7] | Potency [8] | outcome [20] | Potency [10] | Potency [13] | Potency [14] | Potency [15] | Potency [16] | activation [17] 0.19% | outcome [19]
